Sampled rows, rich in hits. Any-hit rate of the full collection: about 5.5%.
MBNL1-CUG inh: qHTS Assay for Inhibitors of MBNL1-poly(CUG) RNA binding | Potency, µM (top dose mostly 57.5 µM), actives largely listed as inhibitors | TR-FRET MBNL1-His/biotin-(CUG)12 binding, 665/545 ratio | AID 2675, 2010 | Muscleblind-like protein 1 (Homo sapiens), Q9NR56 | hit rate 0.036% among 280,000; active = well fitted inhibition curve with a large enough effect in the signal ratio, with a control signal flat, not every such curve was filed as active; inconclusive = small, poorly fitted or top-dose-only effect, or effect the other way, or a change in a side signal; inactive = no such curve, though single readings can be large or run the other way; the % refers to the signal ratio
Target sequence (Q9NR56 whole entry, looked up): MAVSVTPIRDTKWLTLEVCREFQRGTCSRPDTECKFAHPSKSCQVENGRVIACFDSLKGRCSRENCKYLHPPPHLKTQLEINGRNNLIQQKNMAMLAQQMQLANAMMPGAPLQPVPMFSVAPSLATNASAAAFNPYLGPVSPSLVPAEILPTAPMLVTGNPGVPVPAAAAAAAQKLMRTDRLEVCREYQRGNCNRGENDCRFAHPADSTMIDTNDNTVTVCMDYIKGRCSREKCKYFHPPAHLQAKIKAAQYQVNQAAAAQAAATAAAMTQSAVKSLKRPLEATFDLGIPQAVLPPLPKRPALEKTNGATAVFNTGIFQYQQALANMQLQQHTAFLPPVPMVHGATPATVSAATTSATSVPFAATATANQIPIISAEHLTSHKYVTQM
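Inhibition of protein-RNA binding appears as loss of TR-FRET between terbium anti-His antibody on MBNL1-His and streptavidin-XL665 on biotin-(CUG)12. Activity is normalized to buffer-only and uninhibited-complex controls.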
RORg inh: qHTS for inhibitors of ROR gamma transcriptional activity | Nuclear receptor ROR-gamma (Mus musculus), P51450 | hit rate 5.4% among 310,000 | Drosophila S2 Gal4-RORgamma UAS-luciferase reporter, 20 h | Potency, µM (series often up to 53.6 µM), hits mostly inhibitors; note: nearly all actives have a fitted effect of over 60% in size
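Schneider cells (Drosophila), stable Gal4 DBD–ROR gamma + UAS-luc; 1 hr cmpd preincubation; Cu2+ induction 700 uM final; 20 hr ambient; luminescence.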
CBFb RUNX1 block: qHTS Assay for Compounds Blocking the Interaction Between CBF-beta and RUNX1 for the Treatment of Acute Myeloid Leukemia | Runt-related transcription factor 1 (Homo sapiens) + Core-binding factor subunit beta … | AlphaScreen CBFb-His/RUNX1-biotin binding, biochemical | Potency, µM (top dose mostly 59.8 µM), actives largely listed as inhibitors | 230,000 tested, under 10 active | AID 1477, 2009
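Inhibition was taken as any reduction in AlphaScreen signal from the CBF-beta–RUNX1 pair (His and biotin tags, 30 nM each), measured after compound (15 min) and bead (90 min) incubations at room temperature.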
Gal4-VP16 FLuc: VP16 counterscreen qHTS for inhibitors of ROR gamma transcriptional activity | Drosophila S2 Gal4-VP16 UAS-luciferase, luminescence, 20 h | Potency, µM (titrated, usually from 53.6 µM), hits mostly inhibitors | AID 2546, 2010 | hit rate 3.5% among 310,000;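 note: Gal4-VP16 expression switched on by copper sulfate through the metallothionein promoter; nearly all actives have a fitted effect of over 50% in size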
CtBP-E1A blk: qHTS Assay for Inhibitors of the CtBP/E1A Interaction; hit rate 0.49% among 340,000; AlphaScreen GST-E1A/His-CtBP binding, 1536-well; hits give low values; activity change, % (test concentration not listed); CtBP / adenovirus E1A interaction (AlphaScreen); in the data active = activity change below about -65%; inconclusive = mostly about -30% to -63%
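Protein mix (5X: 125 nM each GST-E1A, His-CtBP) was incubated with pinned compound 2 h at 37 deg C in dark, in 50 mM Tris pH 8.0 buffer with 300 mM NaCl. Glutathione donor and nickel acceptor beads followed; AlphaScreen signal read after 1 h.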
Six1-Eya2 inh: qHTS Assay for Inhibitors of the Six1/Eya2 Interaction; Homeobox protein SIX1 (Homo sapiens) + Protein phosphatase EYA2 (Homo sapiens), …; hit rate 0.56% among 360,000; activity change, % (no concentration beside the values); AlphaScreen GST-Six1/His-Eya2 binding, biochemical; hits give low values; in the data active = activity change below about -65%; inconclusive = mostly about -30% to -63%
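GST-Six1 + His-Eya2 (5X stock: 250/500 nM); Tris pH 8.0, 300 mM NaCl, 0.05% BSA, 0.02% Tween 20; GSH donor/Ni acceptor beads; 1 h 37 °C dark; AlphaScreen readout.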
Numbers stand for hits; - = inactive; ? = inconclusive; . = no result given; [ ] = remark or other dose. Unless noted, calls come from the whole dose curve; as a rule, active = well fitted curve in the direction sought with a large enough effect; inconclusive = small, poorly fitted or top-dose-only effect, or another doubt; inactive = no such curve, though single readings can be large; an effect the other way counts as inactive or inconclusive.

SMILES	MBNL1-CUG inh	RORg inh	CBFb RUNX1 block	Gal4-VP16 FLuc	CtBP-E1A blk	Six1-Eya2 inh
Cc1nn(CCCC(=O)Nc2cc(Oc3ccccc3)cc([N+](=O)[O-])c2)c(C)c1[N+](=O)[O-]	-	2µM	-	?	-	-
CC1(C)NC(=O)N(CC(=O)OCC(=O)N2CCN(S(=O)(=O)c3ccccc3)CC2)C1=O	.	.	.	.	-	-
CCOc1ccccc1NC(=S)Nc1ncccc1C	-	7.08µM	-	7.08µM	?	?
Cc1ccc(-c2csc(NC(=O)c3ccc(Br)cc3)c2C(=O)O)cc1	-	-	.	-	-	-
CCC1=NN(C(=O)CCc2ccc3c(c2)OCO3)C(O)(C(F)(F)F)C1 (stereo unspecified)	-	11µM	-	-	-	-
COc1ccc(NC(=S)N2CCN(C(c3ccccc3)c3ccccc3)CC2)cc1OC	?	8.91µM	-	12.6µM	-	-
COc1ccc(CNC(=O)C(C)N(Cc2ccccc2OC)C(=O)c2snc(C(N)=O)c2N)cc1 (stereo unspecified)	-	10µM	.	-	-	-
Cc1ccc(NC(=S)NC(=O)c2ccc(-c3ccc(Cl)cc3)o2)c(O)c1	-	-	-	-	-	-
Cc1ccc(Cl)cc1N1CCN(Cc2nc3ccsc3c(=O)[nH]2)CC1	-	11µM	-	?	-	-
O=[N+]([O-])c1ccc(NC(=S)N2CCc3ccccc32)cc1	?	12.6µM	.	?	-	-
Cc1c(C(C)C)c(=O)n(-c2ccc(S(=O)(=O)NCc3ccccc3)cc2)n1C	-	?	-	7.9µM	-	-
COc1ccc(-c2nnc(SCC(=O)NCc3ccco3)o2)cc1	-	0.56µM	-	?	-	-
COc1cccc(/C=N\NC(=O)c2ccc(C)nc2)c1	-	?	.	-	-	-
Cc1ccc(-c2nc(-c3ccccn3)no2)cc1Cl	-	3.55µM	-	5.62µM	-	-
COc1ccccc1COCC(O)CNCCc1ccc(C(F)(F)F)cc1 (stereo unspecified)	-	-	.	-	-	-
COc1cccc(-c2cc(=O)c3cc(NC(=O)c4cccnc4)ccc3[nH]2)c1	.	-	-	-	.	.
COc1ccc(NC(=S)NC(=O)c2cncc(Br)c2)c(OC)c1	-	2.51µM	.	?	-	-
Cc1cc(C)nc(Sc2nc(Cl)nc(N(c3ccccc3)c3ccccc3)n2)n1	-	11µM	-	?	-	-
CC(C)(C)NC(=O)COc1ccc(S(=O)(=O)N2CCCC2)cc1	-	-	.	-	.	-
O=S(=O)(O)c1ccc(N=Nc2ccccc2)cc1	?	-	-	-	-	-
O=C(NCCCN1CCOCC1)c1cc(S(=O)(=O)N2CCCCC2)ccc1Cl	.	.	.	.	-	-
O=C(O)c1ccccc1CSc1nc2ccccc2[nH]1	-	-	.	?	-	-
O=C(O)c1cccc(OCCN2CCCC2=O)c1	-	.	.	.	-	-
Cc1ccc(/C=N/NC(=O)c2cccs2)s1	-	11µM	-	11µM	.	-
CCOc1ccc(CC2S/C(=N/N=C/c3ccco3)NC2=O)cc1 (stereo unspecified)	-	?	-	-	-	-
SMILES	MBNL1-CUG inh	RORg inh	CBFb RUNX1 block	Gal4-VP16 FLuc	CtBP-E1A blk	Six1-Eya2 inh
Cc1ccc(/C=C2/CNC/C(=C\c3ccc(C)cc3)C2=O)cc1	.	3.5µM	?	7.1µM	.	.
Nc1ncnc(N2CCOCC2)n1	.	.	.	.	-	-
O=C(COC(=O)CNC(=O)c1ccccc1)Nc1nnc(-c2ccccc2)o1	.	.	.	.	-	?
CS(=O)(=O)c1ccc(C(=O)OCc2nnc(-c3ccccc3)o2)cc1[N+](=O)[O-]	?	16µM	?	13µM	-	-
O=C(O)c1cc(N/N=C/c2ccc3c(c2)OCO3)ccc1Cl	-	?	-	-	-	-
COC(=O)C(C(=O)OC)C1CCCCC1NS(=O)(=O)c1ccc(C)cc1 (stereo unspecified)	.	.	.	.	-	-
CCOc1ccccc1NS(=O)(=O)c1cn(C)nc1C	-	-	-	-	.	-
CCN(CC(=O)Nc1ccccc1C(F)(F)F)C(=O)CN1C(=O)NC(C)(c2ccccc2)C1=O (stereo unspecified)	.	.	.	.	-	-
CC(C)(C)C(=O)N1CCN(c2ccc(Cl)cc2[N+](=O)[O-])CC1	.	-	-	-	-	-
COc1cc(NS(=O)(=O)c2cccc([N+](=O)[O-])c2)c2ncccc2c1	.	1.1µM	-	2µM	.	.
O=C(NNC(=S)Nc1ccccc1Cl)c1ccccc1	-	13µM	.	-	-	-
CC(C)CCNC(=O)CCCOc1cc(=O)n(C)c2ccccc12	-	13µM	-	-	-	-
Cc1cc2c(N)cccc2nn1	?	13µM	-	-	-	-
Cc1cc(NC(=O)CSc2nc3c(cnn3-c3cccc(Cl)c3)c(=O)[nH]2)no1	.	.	.	.	-	-
O=C(c1cc(C(F)(F)F)cc(C(F)(F)F)c1)N1CCC2(CC1)CN(c1ccccn1)C2	.	-	.	16µM	.	.
CCOC(=O)c1ccc(NC(=O)CC2OCCN(CC)C2=O)cc1 (stereo unspecified)	-	20µM	-	?	-	-
O=C(NCc1cccnc1)c1ccc(Cn2c(=S)[nH]c3ccc(Br)cc3c2=O)cc1	-	-	-	-	-	-
Cc1ccc(C(=O)N/C(=C\c2ccco2)C(=O)NCCCn2ccnc2)cc1	.	-	?	-	-	-77
Fc1ccc(CNC(=S)Nc2ccc(OC(F)F)cc2)cc1	.	11µM	-	?	.	-
CCNC(=S)NNC(=O)Cn1nc(C)cc1C	-	10µM	-	-	-	-
Cc1ccc(Cc2nc(-c3ccccn3)no2)cc1	-	-	-	-	-	-
Cc1noc(C)c1-c1nccc(N2CCN(C)CC2)n1	.	-	.	-	.	.
Oc1c(N=NC(=S)Nc2ccccc2F)c2ccccc2n1Cc1ccccc1F	-	2.5µM	-	4µM	?	?
Cc1cccc(NNC(N)=S)c1	-	?	-	10µM	-	-
S=C(NCc1ccccn1)Nc1ccc(Cl)cc1Cl	-	8.91µM	-	12.6µM	-	-
